# Measured values taken from PubChem BioAssay AID624297 (National Center for Advancing Translational Sciences (NCATS), 2012).
# The whole screen tested about 340,000 compounds, of which about 6,200 (1.8%) were called active. Inconclusive results (about 10%) are left out. This is one part of a sample in which actives are shown more often than they occur. Unmarked numbers belong to inactive results. Calls come from the whole dose curve; as a rule, active = well fitted activation curve with a large enough effect; inconclusive = small, poorly fitted or top-dose-only effect; inactive = no such curve, though single readings can be large or run the other way.
# Test: A quantitative high throughput screen for small molecules that induce DNA re-replication in SW480 colon adenocarcinoma cells. For re-replication activation: % of control where 0% means no effect. Note: nearly all actives have a fitted effect of over 55% in size.
# Settings: Hoechst DNA content imaging, 48 h; series mostly up to 46.1 µM; re-replication activation: at the top concentration
# Procedure, shortened: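 Treated cells incubate 48 hr (37 C, 5% CO2), are stained 40 min with Hoechst, and nuclear fluorescence is enumerated; a rise in nuclei with high DNA signal marks re-replication.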
# Potency is the fitted concentration of half-maximal effect.
Compound,Potency,re-replication activation
C[C@H](NC(=O)OC(C)(C)C)c1nnc(SCC(=O)Nc2ccc(Br)cc2)o1,,-0.601%
CC[C@]12c3[nH]c4ccc(OC)cc4c3CCN1C(=O)C(CC(=O)NCCN1CCOCC1)C[C@@H]2C(=O)N1CCN(C(=O)C2CC2)CC1 (stereo partly drawn),,11.8%
CNc1nc(=O)n(C2CCCO2)cc1C (stereo not drawn),,6.26%
Nc1cccc2c1C(=O)N(Cc1nnc(-c3ccccc3Br)o1)C2=O,16.4 µM (active),
N#Cc1c(-c2ccccc2)cc(-c2ccccc2)nc1SCC(=O)O,,-1.38%
CC(NC(=O)C(=O)N/N=C/c1ccc(Cl)cc1)c1ccccc1 (stereo not drawn),,3.87%
O=C(NCCN1CCOCC1)c1ccc2c(c1)ncn2C1CCCC1,,10.1%
CN1C(c2ccc(F)cc2)=CS/C1=C(/C#N)c1nnc2n1-c1ccccc1SC2,,19.8%
O=C(COC(=O)COc1cc(Cl)c(Cl)cc1Cl)NC1CC1,,1.81%
CC[C@]12c3[nH]c4ccc(Cl)cc4c3CCN1C(=O)[C@@H](CC(=O)NCCN1CCOCC1)C[C@@H]2C(=O)N1CCN(C(=O)C2CC2)CC1,,-1.66%
O=C(Cc1ccc(Cl)cc1)NC1CCS(=O)(=O)C1 (stereo not drawn),,-9.59%
COc1cc(/C=C2\Oc3ccc(C#Cc4ccc(O)cc4)cc3C2=O)cc(OC)c1,,-3.34%
CC(=O)NC(CC(=O)Nc1ccc(S(=O)(=O)N2CCOCC2)cc1)c1ccccc1 (stereo not drawn),,-3.64%
Oc1ccc(CNc2ccccc2O)cc1,20.6 µM (active),
Oc1[nH]c2ccccc2c1N=Nc1c(F)c(F)c(F)c(F)c1F,,4.7%
CCC(C)N1C(=O)S/C(=C/c2ccc(Sc3nc4ccccc4[nH]3)o2)C1=O (stereo not drawn),18.4 µM (active),
COc1ccc2c(CC(=O)NNC(=O)c3ccccc3F)coc2c1,,2.49%
Cc1cccc2cc3c(N)c(C(=O)N4CCCc5ccccc54)sc3nc12,5.17 µM (active),
COc1ccc(C(=O)Nc2ncc3c(n2)-c2ccccc2CC3)cc1,,12.9%
CCC(=O)NC(=S)Nc1ccc(NC(=O)c2ccco2)c(Cl)c1,,2.73%
O=C(O)CC1=C(Nc2ccccc2)C(=O)N(c2ccccc2)C1c1ccc(Cl)cc1 (stereo not drawn),,3.57%
CCOc1cccc(-n2nnnc2-c2ccc(OC)cc2)c1,13 µM (active),
CC(C)Sc1nc(N)nc2c1ncn2C1OC(CO)C(O)C1O (stereo not drawn),,-2.18%
CCC(CO)Oc1cc(NC(=O)c2cccc3ccccc23)c2ncn(C(C)C)c2c1 (stereo not drawn),,-5.66% [at 9.22 µM]
Oc1ccccc1N1CCN(c2ncnc3sc(-c4ccccc4)cc23)CC1,,-6.94%

Compound,Potency,re-replication activation
CN(C)S(=O)(=O)c1cc(C(=O)Nc2ccn(C)n2)c(Cl)cc1Cl,,3.79%
NC(=O)C1(N2CCCC2)CCN(Cc2ccccc2)CC1,,-4.45%
NC(CSC1(c2ccccc2)c2ccccc2-c2ccccc21)C(=O)O (stereo not drawn),,-2.84%
Cc1cc(C(=O)OCC(=O)N2C(C)CCCC2C)c2ccccc2n1 (stereo not drawn),,17%
Cc1ccccc1NC(=O)c1ccccc1NS(=O)(=O)c1cccc2cccnc12,,-6.45%
COc1ccc(CN2C(CC(=O)Nc3cccnc3)c3ccc(C(F)(F)F)cc3S2(=O)=O)cc1 (stereo not drawn),,-6.2% [at 9.22 µM]
CC(=O)NC(=O)c1ccccc1O,,-1.55%
CN(C(=O)c1ccc(NC(=O)Cc2cccc(NC(=O)C3CCN(C(=O)c4ccccc4)CC3)c2)cc1)C1CC1,,-22.3% [at 9.22 µM]
Cc1c(CN2CCC(CO)(CCOc3ccccc3)CC2)[nH]c2ccc(Cl)cc12,14.6 µM (active),
CCN(C[C@H]1N[C@@](CC)(C(=O)OC)[C@H]2C(=O)N(C)C(=O)[C@@H]12)C(=O)Nc1ccc(F)cc1,,-61.2%
N#Cc1c(C(F)(F)F)cc(-c2cccs2)nc1N1CCCCC1,,0.724%
O=C1Cc2cc(S(=O)(=O)Nc3cccc(F)c3)ccc2N1,,-6.13%
COc1ccc(C(=O)Nc2cc(S(=O)(=O)N3CCCC3)ccc2Cl)cc1,,-0.541%
COc1ccccc1C(=O)NCC(=O)OCC(=O)NNC(=O)c1ccc(Br)cc1,,0.282%
Cc1c(C(=O)N2CCCc3ccccc32)sc2nc(-c3ccccc3)cn12,,-5.48%
CN(Cc1ccccc1)C(=O)COC(=O)/C=C/c1ccc2c(c1)OCO2,,-5.02%
CCN(CC)C(=O)[C@H]1CC(CC(=O)NCc2ccco2)C(=O)N2CCc3c([nH]c4ccccc34)[C@]12C (stereo partly drawn),,0.301%
O=C(NCCc1ccccc1)c1c[nH]c2ccc(F)cc2c1=O,,2.52%
COc1ccc(NC(=O)CN(C)C(=O)c2cccc(S(=O)(=O)N3CCN(c4ccccc4)CC3)c2)cc1,,-64.6%
CC12CCCCC1=CC(=O)CC2 (stereo not drawn),,0.335%
O=C1c2ccccc2[C@@H]2C[C@@H](O)[C@H](Nc3ccccc3Cl)CCN12,,7.29%
COc1ccc(/C=C(\NC(=O)c2ccc(OC)c(OC)c2)C(=O)NCCc2c[nH]c3ccccc23)cc1,,-1.59%
CC(=O)c1cccc(-c2ccc(CN3C(CC(C)C)C(=O)N(Cc4cn(CC5CCCCC5)nn4)CCS3(=O)=O)cc2)c1 (stereo not drawn),,-0.514%
CCCCCCCCCCOC(=O)Cn1c(COc2ccc(C)cc2)[n+](C)c2ccccc21,20.6 µM (active),
CN1CCC(N(C)C(=O)c2ccc(Cl)c(S(=O)(=O)Nc3ccc(Cl)cc3)c2)CC1,,-14.4%

Compound,Potency,re-replication activation
CCCCN(CCCC)CC(O)Cn1c2ccccc2c(=O)c2ccccc21 (stereo not drawn),7.31 µM (active),
OCCNc1nc(Nc2ccc(Cl)c(Cl)c2)nc2ccccc12,,0.218%
COc1ccc(CC(=O)Nc2ccc(C(=O)NC(C)(C)C)cc2)cc1,,-4.54%
Cc1ccnc(SCC(=O)Nc2cccc(S(=O)(=O)N3CCOCC3)c2)n1,,-9.84%
COc1cc(/C=N\NC(=O)c2nonc2N)c(OC)cc1Br,0.291 µM (active),
O=C(NCCCn1ccnc1)c1cc(-c2ccccc2)on1,7.31 µM (active),
C=CCn1c(SCC(=O)c2c(N)n(C)c(=O)n(C)c2=O)nc2sc(CC)cc2c1=O,,-1.6%
COc1ccccc1N(CC(=O)Nc1c(C)n(C)n(-c2ccccc2)c1=O)S(=O)(=O)c1ccccc1,,-8.42%
O=C(Nc1nnc(Cc2ccccc2)s1)c1cnccn1,,-0.0264%
CN1CCOC1c1ccc(C2OCCN2C)cc1 (stereo not drawn),,0.917%
C=CC[C@H](CC(=O)NCCO)C(=O)N[C@@H](COC(=O)[C@@H](CC=C)Cc1ccc(F)cc1)Cc1c[nH]c2ccccc12,,-8.11%
O=C(Nc1cccc(Cl)c1N1CCOCC1)c1cccnc1,,-21.8%
O=C(Nc1ccc(N2CCOCC2)cc1)c1cccc(S(=O)(=O)N2CCOCC2)c1,,3.61%
CCOC(=O)c1ccccc1NS(=O)(=O)c1c(C)nc2sccn2c1=O,,-10.1%
CCC(CO)Oc1cc(NCc2ccccc2)c2ncn(C3CCCC3)c2c1 (stereo not drawn),,5.67%
CN(CC(=O)NCCc1ccc(S(N)(=O)=O)cc1)CC(=O)Nc1ccc(Cl)cc1,,-4.05%
CC(C)N(C(=O)[C@H]1C[C@H](CC(=O)NCCC2=CCCCC2)C(=O)N2CCc3c([nH]c4cc(CCC(=O)N(C)C)ccc34)[C@]12C)C(C)C,,1.7%
O=C1c2cccc3c([N+](=O)[O-])ccc(c23)C(=O)N1CC1CCCO1 (stereo not drawn),5.8 µM (active),
CCN([C@H](CO)C(C)C)S(=O)(=O)c1ccccc1Br,,-15.5%
CCN(CC)CCCNC(=O)c1cc2c(=O)[nH]c3ccc(C)cc3c2s1,,-10.2%
NS(=O)(=O)c1cccc(NC(=O)COC(=O)c2cc([N+](=O)[O-])ccc2N2CCCC2)c1,,-5.61%
O=C(Nc1cccc(Cl)c1N1CCOCC1)c1ccc2c(c1)OCCO2,2.31 µM (active),
N#Cc1c(-c2ccc(F)cc2)cc(C2CC2)nc1SCC(=O)c1cccs1,11.6 µM (active),
COc1ccc(C)cc1NC(=O)CSc1cccc[n+]1[O-],,-10.9%
CCOC(=O)C1CCCN(C(=O)c2ccc(C)c(S(=O)(=O)N3CCCCC3)c2)C1 (stereo not drawn),,6.08%

Compound,Potency,re-replication activation
O=c1cc(-c2ccccc2)[nH]c2cc(F)ccc12,0.92 µM (active),
COc1ccc(/C=C/C(=O)OCC(=O)NC2CCCCCC2)cc1OC,,-8.91%
CN(NC(=O)c1ccccc1F)c1nc(C(F)(F)F)nc2ccccc12,0.517 µM (active),
O=C(Nc1ccc(C2CC2(Cl)Cl)cc1)c1cccc([N+](=O)[O-])c1 (stereo not drawn),,13%
CCOc1cccc(=O)c2c(C)n(CC3CCCO3)c(C)c12 (stereo not drawn),,0.512%
CCCn1nc(NS(=O)(=O)c2ccccc2)c2cc3cc(C)ccc3nc21,,-277%
CCn1nc(NC(=O)c2ccco2)c2cc3ccc(C)cc3nc21,9.2 µM (active),
COc1ccc(C)c(Cn2c(-c3nonc3N)nc3ccccc32)c1,5.17 µM (active),
O=C(COc1cccnc1[N+](=O)[O-])Nc1ccc(Cl)cc1F,,0.413%
Cc1noc(C)c1NC(=O)Nc1ccc2c(c1)C(=O)N([C@H](C)CO)C[C@H](C)[C@@H](CN(C)S(=O)(=O)c1cn(C)cn1)O2,,-13.9%
CC(C)(O)c1ccccc1CC[C@H](SCC1(CC(=O)O)CC1)c1cccc(/C=C/c2ccc3ccc(Cl)cc3n2)c1,,2.31%
CC[C@@]1(C(=O)OC)N[C@H](CN(C)C(C)=O)[C@@H]2C(=O)N(C)C(=O)[C@@H]21,,-9.49%
Cc1ccc(S(=O)(=O)CCC(=O)OCC(=O)N(C)Cc2ccccc2)cc1,,-66.5%
CC1CCCN(C(=O)CN2C(=O)c3ccccc3S2(=O)=O)C1 (stereo not drawn),,-1.92%
Cc1csc(NC(=O)c2ccc(-c3ccc(Cl)cc3Cl)o2)n1,13 µM (active),
CC(NC(=O)c1ccccc1F)c1cccc2ccccc12 (stereo not drawn),,-6.5%
COc1ccc(NS(=O)(=O)c2ccc(C(=O)Nc3c(C)n(C)n(-c4ccccc4)c3=O)cc2)cc1,6.51 µM (active),
COc1ccc(-c2c(C)cc3oc(=O)cc(-c4ccccc4)c3c2C)cc1OC,,14.2%
Nn1c(SCC(=O)NC2CCCc3ccccc32)nnc1C1CC1 (stereo not drawn),,-5.75%
CCOc1ccc(NC(=O)Nc2cc(C)ccc2OC)cc1,,1.93%
CC(C)Sc1nnc([C@H](Cc2ccccc2)NC(=O)OC(C)(C)C)o1,,-1.87%
N#Cc1c(C(F)(F)F)cc(-c2ccc(Cl)cc2)nc1SCC(=O)O,,-7.01%
Cc1ccc(S(=O)(=O)N(C)C2(C)CCS(=O)(=O)C2)cc1 (stereo not drawn),,-6.3%
